TDP1 block – inhibitors of human tyrosyl-DNA phosphodiesterase TDP1 | Q9NUW8 | recombinant TDP1, AlphaScreen DNA substrate cleavage | Potency, µM (series often up to 130 µM), actives largely listed as inhibitors | 350,000 tested, 0.28% active | AID 485290; further: nearly all actives have a fitted effect of over 40% in size
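Here, a 5' biotin and 3' phosphotyrosine-FITC DNA oligonucleotide reports Tdp1 activity: intact substrate bridges AlphaScreen beads, while cleavage leaves a 3' phosphate and drops signal. All incubations at room temperature.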
TDP1 cell CPT – growth inhibition of DT40 Tdp1-/-;hTDP1 cells with camptothecin (screen for TDP1 inhibitors); AID 686979; 420,000 tested, 12% active; Potency, µM (top dose mostly 46.2 µM), usual class: inhibitors; chicken DT40 Tdp1-/-;hTDP1 cells + 20 nM CPT, ATP luminescence, 48 h; further: nearly all actives have a fitted effect of over 55% in size
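Chicken DT40 Tdp1-/- cells stably complemented with human TDP1 were seeded at 400 cells/well in medium containing 20 nM camptothecin, exposed to pin-transferred compounds, and grown at 37 °C for at least 48 hr. Viability was read as ATP luminescence.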
DT40 TDP1 no CPT – qHTS for Inhibitors of human tyrosyl-DNA phosphodiesterase 1 (TDP1): qHTS in cells in absence of CPT. AID 686978, 2013. 420,000 tested, 15% active. Potency, µM (doses to about 46.2 µM), usual class: inhibitors. DT40 Tdp1-/- hTDP1 cells, no CPT, ATP luminescence, 48 h; further: nearly all actives have a fitted effect of over 55% in size
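A cellular qHTS used chicken DT40 cells lacking endogenous Tdp1 but carrying stably transfected human TDP1. Compounds were applied without camptothecin, and cell growth kinetics were judged by ATP-dependent luminescence after ≥48 hr.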
IL1B secr inh – inflammasome signaling inhibition, IL-1 beta readout | 360,000 tested, 4.7% active | THP-1 LPS/ATP IL-1B secretion, AlphaLISA, 16 h; stronger effect = lower value | activity change, % at 57.5 µM; in the data active means activity change below about -50%; inconclusive means mostly about -30% to -49%
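THP-1 cells pretreated 1 hr with compounds (up to 57.5 uM final), then stimulated with LPS (250 ng/mL final) plus ATP (1.25 mM final); secreted IL-1B measured by AlphaLISA after 16 hr, decreased signal indicating inhibition.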
CtBP-E1A blk – CtBP/E1A binding inhibition. AID 651724. AlphaScreen GST-E1A/His-CtBP binding, 1536-well; stronger effect = lower value. 340,000 tested, 0.49% active. activity change, % (concentration not given with the values); in the data active means activity change below about -65%; inconclusive means mostly about -30% to -63%
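In 5 uL wells, 23 nL compound meets equimolar GST-E1A and His-CtBP (5X stock 125 nM each) for 2 h, 37 °C. Beads (5X, 50 ug/mL) then 1 h, 37 °C, dark.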
Six1-Eya2 inh – inhibitors of human Six1/Eya2 interaction; Q15475+O00167; AlphaScreen GST-Six1/His-Eya2 binding, biochemical; stronger effect = lower value; activity change, % (concentration not given with the values); 360,000 tested, 0.56% active; AID 651725; in the data active means activity change below about -65%; inconclusive means mostly about -30% to -63%
Target sequence (O00167 whole entry, looked up): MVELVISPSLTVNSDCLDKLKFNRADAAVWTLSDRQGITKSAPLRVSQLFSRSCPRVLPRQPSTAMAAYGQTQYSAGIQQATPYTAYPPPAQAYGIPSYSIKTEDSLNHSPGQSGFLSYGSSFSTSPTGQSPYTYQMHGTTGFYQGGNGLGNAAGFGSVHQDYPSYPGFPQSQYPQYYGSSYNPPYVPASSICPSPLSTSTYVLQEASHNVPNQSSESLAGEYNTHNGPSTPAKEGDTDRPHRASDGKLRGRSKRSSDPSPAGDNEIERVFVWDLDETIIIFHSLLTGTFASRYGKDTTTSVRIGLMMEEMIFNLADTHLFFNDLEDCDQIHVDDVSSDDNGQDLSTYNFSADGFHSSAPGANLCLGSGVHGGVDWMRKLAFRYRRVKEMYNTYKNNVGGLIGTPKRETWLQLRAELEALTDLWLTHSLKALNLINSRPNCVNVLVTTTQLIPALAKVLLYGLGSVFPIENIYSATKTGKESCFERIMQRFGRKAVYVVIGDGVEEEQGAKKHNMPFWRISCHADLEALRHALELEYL
Target sequence (Q15475 whole entry, looked up): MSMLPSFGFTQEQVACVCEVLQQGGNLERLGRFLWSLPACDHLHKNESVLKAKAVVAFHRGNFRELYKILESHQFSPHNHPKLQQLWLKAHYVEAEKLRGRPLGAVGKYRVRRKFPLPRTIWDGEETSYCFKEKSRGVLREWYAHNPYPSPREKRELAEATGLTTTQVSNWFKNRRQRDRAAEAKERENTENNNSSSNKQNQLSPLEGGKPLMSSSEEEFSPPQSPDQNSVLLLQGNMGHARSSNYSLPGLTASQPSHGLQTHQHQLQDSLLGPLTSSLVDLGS
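Compounds are tested against tagged Six1 and Eya2 proteins bridged by glutathione donor and nickel acceptor beads; after a one-hour incubation at 37 °C without light, AlphaScreen emission is recorded.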
Hits are given with their value; . = inactive; ? = inconclusive; / = no result shown; ! = repeats disagree; [ ] = another dose, or the depositor's remark. Only some compounds are listed: those with a hit (about 18% of all), similar ones and a draw of the others. Unless noted, the call rests on the fitted dose curve; in most records, active means well fitted curve in the direction sought with a large enough effect; inconclusive means small, poorly fitted or top-dose-only effect, or another doubt; inactive means no such curve, though single readings can be large; an effect the other way counts as inactive or inconclusive.

SMILES	TDP1 block	TDP1 cell CPT	DT40 TDP1 no CPT	IL1B secr inh	CtBP-E1A blk	Six1-Eya2 inh
CCc1ccc(NC(=O)CSc2ccc(-c3sc(C)nc3C)nn2)cc1	.	?	?	.	.	.
CCc1ccc2nc(SCC(=O)N3CCCCC3)c(C#N)cc2c1	/	?	?	.	.	.
CN(Cc1ccccc1)C(=O)c1ccc(NC(=O)Cc2ccc(NC(=O)C3CCN(C(=O)C4CCCCC4)CC3)cc2)cc1	/	23µM	16µM	.	.	.
Cc1cccc(N2CCN(c3ncnc4c3c(-c3ccccc3)cn4-c3ccccc3)CC2C)c1 (stereo not given)	.	?	?	/	/	/
COc1ccc(/C=C2/N=C3CCCCCN3C2=O)cc1OC	.	?	29µM	.	.	.
COc1ccc(NC(=O)CSc2ccc(NC(C)=O)cc2)cc1S(=O)(=O)N1CCCCC1	.	.	?	.	.	.
CC(=O)Nc1cc(-c2ccc(C(=O)N3CCOCC3)cc2)cn2c(-c3cccc(C(F)(F)F)c3)cnc12	/	?	15µM	.	.	.
CCOC(=O)c1cccc(NS(=O)(=O)c2cc3[nH]c(=O)c(=O)[nH]c3cc2C)c1	.	.	.	/	/	/
COc1ccc(OC)c(S(=O)(=O)N2CCC3(CC2)OCCN3S(=O)(=O)c2cccs2)c1	.	?	?	.	.	.
COc1ccc(N2C(=O)C(CN3CCCCC3)C2c2ccccc2)cc1 (stereo not given)	.	?	13µM	.	.	.
CC1=NNC(=O)C1Cc1ccccc1C (stereo not given)	/	.	.	.	.	.
Cn1c(C(=O)NCCCN2CCc3ccccc3C2)cc2c(=O)n(C)c3ccccc3c21	.	?	?	-53.2	.	.
O=C(NCc1ccco1)c1ccc([N+](=O)[O-])o1	/	?	?	-61.4	.	.
O=C(N/N=C/c1cn(Cc2cccc(F)c2)c2ccccc12)c1cc(O)cc(O)c1	0.63µM	.	.	.	-72	-75
Cc1ccc(-c2nc3cc(C)c(Br)c(C)n3c2CC2CCCCC2)cc1	/	?	13µM	.	.	.
COc1cc(C2C(C#N)=C(C)NC3=C2C(=O)CC(C)(C)C3)cc(OC)c1O (stereo not given)	.	.	.	.	.	.
CCn1c(CN2CCCCC2)nc2cc(NC(=O)COc3cc(C)ccc3C(C)C)ccc21	.	18µM	?	/	/	/
COc1ccc(C2=NN(C(=O)CCC(=O)O)C(c3ccc(OC)cc3)C2)cc1 (stereo not given)	/	.	.	.	.	.
CCOc1ccc(C(c2c(O)cc(C)n(Cc3ccco3)c2=O)N2CCN(c3ccccc3)CC2)cc1 (stereo not given)	.	?	?	/	/	/
COc1ccc([C@H]2/C=C\CN(C(=O)[C@H](Cc3ccccc3)NC(=O)OCC3c4ccccc4-c4ccccc43)CC(=O)N2Cc2ccc(F)cc2)cc1	/	21µM	?	.	.	.
O=C(COC(=O)c1cccc(S(=O)(=O)N2CCOCC2)c1)NCc1ccc2c(c1)OCO2	.	.	.	.	.	.
CC1NC(C)(C)Cc2c1ccc1ccccc21 (stereo not given)	.	.	.	.	.	.
Cc1nnc(N2CCCC(C(=O)Nc3cc(F)ccc3F)C2)c2nn(-c3ccccc3)c(C)c12 (stereo not given)	.	13µM	23.1µM	.	/	.
C/C=C/C1=CC(=O)C[C@H](c2ccc(Cl)cc2)C1	.	?	?	-82.1	.	.
O=C(Nc1ccc(N2CCN(C(=O)c3cccs3)CC2)c(Cl)c1)c1cccnc1	.	?	?	-79	.	.
SMILES	TDP1 block	TDP1 cell CPT	DT40 TDP1 no CPT	IL1B secr inh	CtBP-E1A blk	Six1-Eya2 inh
COc1ccc(-c2cc(C(F)(F)F)nc(S(C)(=O)=O)n2)cc1	.	2.6µM	3.3µM	-102	.	.
O=C(CSc1cn(CCNC(=O)c2ccc3ccccc3c2)c2ccccc12)NCc1ccco1	.	16µM	?	?	.	.
CN(CCc1ccccc1)C(=O)c1ccc(NC(=O)Cc2cccc(NC(=O)C3CCN(C(=O)C4CCCCC4)CC3)c2)cc1	/	?	21µM	.	.	.
O=C(CCCCC(=O)Sc1ccccc1)Sc1ccccc1	/	?	?	-96	.	.
COC(=O)C1=C(C)N(Cc2ccccc2)C(=NCCc2c[nH]c3ccccc23)N[C@H]1c1ccccc1	.	?	21µM	?	.	.
O=C(Nc1cccc(NC(=O)c2cc([N+](=O)[O-])ccc2Cl)n1)c1cc([N+](=O)[O-])ccc1Cl	/	7.3µM	9.2µM	-100	/	.
COc1ccc(C(=O)n2c(N)nc3ccccc32)cc1OC	/	?	?	.	.	.
COc1ccc(-n2c(C)c([N+](=O)[O-])c3ccc(O)c(CN4CCCCC4)c32)cc1	.	16.4µM	?	-68.2	.	.
CC(C)(C)c1ccc(S(=O)(=O)N2CCN(c3nc(-c4cccs4)nc4ccccc34)CC2)cc1	.	.	?	/	/	/
CCCCn1c(N)c(N(CC)C(=O)CN2C(=O)NC(C)(c3ccccc3)C2=O)c(=O)[nH]c1=O (stereo not given)	/	.	.	.	.	.
Cc1ccc(NC(=O)COc2ccc(N(C)S(=O)(=O)c3ccc(F)cc3)cc2)cc1	.	?	16µM	.	/	.
O=C(COc1ccccc1)NC1CCN(Cc2ccccc2)CC1	.	.	.	.	.	.
CC(=O)c1ccc(N2CCN(C(=O)c3cc(-c4ccncc4)nc4ccc(Br)cc34)CC2)cc1	.	21µM	21µM	.	.	.
COc1ccc(C(=O)NCC2CCCO2)cc1 (stereo not given)	.	.	.	.	.	.
Cc1ccc(N(CC(=O)Nc2ccccc2-c2ccccc2)S(=O)(=O)c2ccccc2)cc1	.	16.4µM	20.6µM	.	.	.
Oc1c(C(c2ccc(Br)cc2)N2CCOCC2)sc2nc(-c3ccco3)nn12 (stereo not given)	.	.	.	/	/	/
C[C@H](CO)N1C[C@H](C)[C@@H](CN(C)S(=O)(=O)c2ccccc2)Oc2ccc(NC(=O)NC3CCCCC3)cc2C1=O	.	?	20.6µM	.	.	.
Cc1cc(/C=C2\SC(=Nc3ccc(F)cc3)NC2=O)c(C)n1-c1ccc(S(N)(=O)=O)cc1	.	5.17µM	5.17µM	.	.	.
CC12CCC(C(=O)N3CCN(C(c4ccccc4)c4ccccc4)CC3)(OC1=O)C2(C)C (stereo not given)	.	?	18µM	.	.	.
CN1c2ccccc2C(C)(C)C12C=Nc1c(ccc3ccccc13)O2 (stereo not given)	.	.	.	-58	.	.
CCOc1ccccc1C(=O)NCC(=O)OCc1csc(CC(=O)Nc2ccc(C)cc2)n1	.	?	.	.	.	.
Brc1cc(Br)c[n+](CCc2ccccc2)c1	/	11µM	14µM	/	/	/
CCCOc1ccc(C(=O)NNC(=S)NC(C)=O)cc1	.	2.59µM	3.26µM	.	.	.
Oc1c(Br)cc2oc3c(c2c1CNCc1ccccc1)CCCC3	.	?	?	.	.	.
CC1(C(=O)Nc2ccc(S(=O)(=O)Nc3ncccn3)cc2)CCCC1	.	.	.	.	.	.
Cc1ccc(S(=O)(=O)N2CCN(C(=O)COC(=O)c3ccc(Br)o3)CC2)c(C)c1	/	.	.	.	.	.
